molecular target: NADPH oxidase 2 (Homo sapiens) (UniProt P04839); experiment: compounds shifting NOX2 Amplex Red fluorescence – cell-based, HEK293-NOX2, PMA-stimulated, NOX inhibitor project, primary screen (AID 1159); conditions: 45 min, higher = more signal, called active from +8 up or from −8 down; note: test concentration not given here
Sequence (P04839 whole entry, looked up): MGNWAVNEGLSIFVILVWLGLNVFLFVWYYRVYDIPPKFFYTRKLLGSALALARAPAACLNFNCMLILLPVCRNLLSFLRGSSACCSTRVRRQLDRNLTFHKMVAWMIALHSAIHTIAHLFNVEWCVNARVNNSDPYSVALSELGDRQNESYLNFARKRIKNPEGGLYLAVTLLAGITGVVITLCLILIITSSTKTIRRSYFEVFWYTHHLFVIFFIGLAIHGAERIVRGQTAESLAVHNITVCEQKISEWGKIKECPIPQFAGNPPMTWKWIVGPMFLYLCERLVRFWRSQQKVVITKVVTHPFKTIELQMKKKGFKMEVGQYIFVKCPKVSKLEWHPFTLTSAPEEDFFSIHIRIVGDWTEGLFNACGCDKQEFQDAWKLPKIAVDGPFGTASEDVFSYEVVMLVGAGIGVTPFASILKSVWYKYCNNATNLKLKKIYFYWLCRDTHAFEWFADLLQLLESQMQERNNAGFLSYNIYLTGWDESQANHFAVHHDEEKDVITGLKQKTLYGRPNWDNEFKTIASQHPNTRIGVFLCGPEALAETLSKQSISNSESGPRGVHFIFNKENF

z-score, inactive:
COC(=O)[C@@]1(Cc2ccc(OC)cc2)[C@H]2c3cc(C(=O)N4CCCC4)n(CCc4ccc(O)c(OC)c4)c3C[C@H]2CN1C(=O)c1ccccc1 -0.124
CCOC(=O)C[C@H]1[C@H](OC(=O)c2ccccc2-c2ccccc2)[C@@H](NC(=O)c2ccccc2)c2cc(OCCCO)ccc2N1C(=O)Cc1ccc(OC)cc1 0.639
C=C(/C(=C/C[C@@H](OC(=O)c1ccncc1)c1ccccc1OCCO)c1cnc2ccccc2c1)C(C)C -2.57
COCCOC(=O)N1C(=O)[C@@]2(c3cc(C#CCC(C(=O)OC)C(=O)OC)ccc31)[C@H](C(=O)N1CCCCCCC1)[C@H]1C(=O)O[C@H](c3ccccc3)[C@H](c3ccccc3)N1[C@@H]2c1ccc(O)cc1 1.32
NC(=O)NCC#Cc1ccc2c(c1)[C@]1(C(=O)N2)[C@H](c2ccc(OCCO)cc2)N2[C@H](c3ccccc3)[C@H](c3ccccc3)OC(=O)[C@H]2[C@@H]1C(=O)N1CCCCCCC1 1.9
C=C(CCCC)/C(=C/C[C@H](OC(=O)c1ccncc1)c1ccc(CO)o1)c1cc(C(=O)OC)ccc1OC -0.582
O=C1N(CCS(=O)(=O)c2ccccc2)Cc2ccccc2C[C@@]12COC(c1ccc(OCCCO)cc1)=N2 -5.26
C[N+](C)(C)CCCCNC(=O)[C@H]1C[C@H]2C(=O)NCC(=O)N2[C@H]1c1ccc(O)cc1 -1.51
CC(C)N1C(=O)c2ccccc2[C@](C)(C(=O)O)[C@@H]1c1ccc(CO)cc1 0.229
C[N+](C)(C)CCCCCCNC(=O)[C@@H]1C[C@@H]2C(=O)NCC(=O)N2[C@@H]1c1ccc(O)cc1 0.823
COCCCNC(=O)[C@@]1(Cc2ccccc2CN=[N+]=[N-])N=C(c2ccc(OCCCO)cc2)O[C@H]1c1ccccc1N=[N+]=[N-] 0.0139
COC(=O)[C@@]1(Cc2ccc(OC)cc2)[C@H]2c3cc(C(=O)N(C)C)n(CCF)c3C[C@H]2CN1C(=O)c1ccccc1 0.605
C=CCNC(=O)[C@H]1[C@@H]2C(=O)O[C@@H](c3ccccc3)[C@@H](c3ccccc3)N2[C@@H](c2ccc(OCCO)cc2)[C@]12C(=O)N(C(=O)OCCOC)c1ccc(C#CC3=CCCCC3)cc12 1.99
O=C1C2C=CC(C(O)c3cccc4ccccc34)N(Nc3ccccc3)C2C(=O)N1c1ccccc1 (configuration not stated) -0.627
COc1ccc(C#Cc2ccc3c(c2)[C@]2(C(=O)N3)[C@H](C(=O)O)[C@H]3C(=O)O[C@H](c4ccccc4)[C@H](c4ccccc4)N3[C@@H]2c2ccc(OCCO)cc2)cc1 1.67
C=CCOC(=O)[C@H]1[C@@H]2C(=O)O[C@@H](c3ccccc3)[C@@H](c3ccccc3)N2[C@@H](c2ccc(OCCOC(=O)[C@H]3C[C@H]4C(=O)N[C@@H](CCCCN(C)C)C(=O)N4[C@H]3c3ccc(O)cc3)cc2)[C@]12C(=O)Nc1ccccc12 2.21
COC(=O)[C@@]1(Cc2ccccc2)[C@H]2c3cc(C(=O)N(C)C)n(Cc4ccccn4)c3C[C@H]2CN1C(=O)c1ccccc1 0.048
